Smad3 FoxH1 inh – blocks human Smad3 binding to FoxH1 peptide. P84022. TR-FRET Smad3/Dy647-FoxH1 peptide binding, europium anti-His. inhibition, % at 25 µM. hit rate 0.29% among 88,000;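 active means compounds that reduce the energy-transfer binding signal between the protein and its labelled peptide by more than half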;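 further: 0% = Smad3 plus labelled peptide maximal FRET and 100% = peptide-only background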
ERa coact pot – enhances coactivator binding to human estrogen receptor alpha. hit rate 1.3% among 86,000. coactivator binding (% of control), % at 25.6 µM. TR-FRET ERalpha-LBD/SRC-Cy5 coactivator binding, 2 h; 100 = basal binding, no effect; in the data active means activity above about 200%;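 further: binding measured in presence of low estradiol as agonist stimulus; 0% = peptide alone without receptor and 100% = receptor with peptide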
FAK blocker – FAK (human) kinase inhibition | hit rate 0.84% among 97,000 | biochemical FAK kinase activity assay | AID 727 | inhibition, %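 (tested at 7 µM)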 | Q05397; in the data active means inhibition above about 19%;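 further: 0% = DMSO and 100% = reference compound high control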
ERb SRC1 inh – ER-beta (human) coactivator binding inhibition; Q92731; hit rate 1.3% among 86,000; TR-FRET ER-beta LBD / SRC1-Cy5 peptide binding; receptor agonist-loaded with 1 µM estradiol; inhibition, % at 25.6 µM;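 active means compounds whose percent inhibition of the receptor-coactivator binding signal exceeds about 50% in the single-dose screen, limit read from the data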;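 further: 0% = receptor plus peptide wells without compound and 100% = peptide-only wells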
Target sequence (Q92731 whole entry, looked up, the tested form may be a part): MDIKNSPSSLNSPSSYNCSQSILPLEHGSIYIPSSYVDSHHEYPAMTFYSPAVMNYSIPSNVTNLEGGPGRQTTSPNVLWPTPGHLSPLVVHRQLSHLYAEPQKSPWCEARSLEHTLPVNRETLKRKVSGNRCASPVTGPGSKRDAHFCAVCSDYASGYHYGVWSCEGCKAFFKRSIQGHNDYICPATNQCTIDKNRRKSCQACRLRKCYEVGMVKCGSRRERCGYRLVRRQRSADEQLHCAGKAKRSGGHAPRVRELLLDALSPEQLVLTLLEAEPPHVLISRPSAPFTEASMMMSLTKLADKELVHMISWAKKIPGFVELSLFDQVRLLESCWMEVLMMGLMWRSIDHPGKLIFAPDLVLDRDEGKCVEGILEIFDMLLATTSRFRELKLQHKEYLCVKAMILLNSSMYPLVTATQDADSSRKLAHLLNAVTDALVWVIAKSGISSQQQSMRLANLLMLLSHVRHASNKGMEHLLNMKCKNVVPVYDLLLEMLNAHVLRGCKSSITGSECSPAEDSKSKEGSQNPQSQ
ERa coact inh – blocks coactivator binding to human estrogen receptor alpha. P03372. TR-FRET ER-alpha LBD / SRC-1 peptide, estradiol-bound. inhibition, % at 25.6 µM. hit rate 1.7% among 86,000; in the data active means inhibition above about 50%;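 further: 0% = receptor plus peptide control and 100% = peptide only without receptor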
Starred values were filed as active, the others as inactive; [ ] = dose if it differs, or a comment. This is a sample that favours compounds with a hit; in the whole collection about 3.3% have one here.

For COc1ccc(N2C(=O)CCC2=O)cc1 the results were Smad3 FoxH1 inh -7, ERa coact pot 45, FAK blocker -12, ERb SRC1 inh 43 and ERa coact inh 52*[fluorescence artefact?].
`COc1cccc(NC(=O)CSc2ncnc3c2oc2ccccc23)c1` gave Smad3 FoxH1 inh -2, ERa coact pot 373*[fluorescence artefact?], FAK blocker -212, ERb SRC1 inh 57*[fluorescence artefact?] and ERa coact inh 64*[fluorescence artefact?].
O=C(Nc1cnc2ccccc2c1)c1ccco1 was read as Smad3 FoxH1 inh -6, ERa coact pot 117, FAK blocker 2, ERb SRC1 inh -5 and ERa coact inh 57*.
`CCCCOc1ccc(-c2nnn(CC(=O)c3c[nH]c4ccccc34)n2)cc1` gave Smad3 FoxH1 inh -17, ERa coact pot 90, FAK blocker 4, ERb SRC1 inh 27 and ERa coact inh 5.
`CCc1ccc(CNC(=O)c2cc3c(C)nc4ccccc4c3o2)cc1` gave Smad3 FoxH1 inh -18, ERa coact pot 64, FAK blocker 0, ERb SRC1 inh 60*[fluorescence artefact?] and ERa coact inh 15.
Screening Cc1oc(-c2ccc(Cl)cc2)nc1CN1CCCC(C(=O)NCc2cccnc2)C1 (stereo not given) returned Smad3 FoxH1 inh -4, ERa coact pot 109, FAK blocker 2, ERb SRC1 inh 53* and ERa coact inh -7.
Screening O=C(O)/C(=C\c1ccncc1)c1cccc2ccccc12 returned Smad3 FoxH1 inh 7.
Screening CCOC(=O)c1cc2sc(C)cc2n1CC(=O)NCc1ccc(F)cc1 returned Smad3 FoxH1 inh 23, ERa coact pot 238*[fluorescence artefact?], FAK blocker -14, ERb SRC1 inh 34 and ERa coact inh 5.
`C[N+](C)(C)CCN(Cc1cccs1)c1ccccn1` gave Smad3 FoxH1 inh 26.
Screening COc1cc(C(Nc2ccccn2)c2ccc3ccc(C)nc3c2O)cc(OC)c1O (stereo not given) returned Smad3 FoxH1 inh 5, ERa coact pot 179, FAK blocker -1, ERb SRC1 inh 65* and ERa coact inh 64*[fluorescence artefact?].
Screening Cc1nc2c(Cl)cc(Cl)cc2[nH]1 returned Smad3 FoxH1 inh -5, ERa coact pot 95, FAK blocker -1, ERb SRC1 inh 2 and ERa coact inh -4.
COc1ccc(NC(=O)N2CCN(c3cccc(C(F)(F)F)c3)CC2)cc1 was read as Smad3 FoxH1 inh 33, ERa coact pot 106, FAK blocker 1, ERb SRC1 inh 20 and ERa coact inh 14.
O=C(Nc1ccc(F)cc1)c1sc2cc(C(F)(F)F)cnc2c1-c1cccs1 was read as Smad3 FoxH1 inh 14, ERa coact pot 185, FAK blocker -4, ERb SRC1 inh 21 and ERa coact inh 21.
For O=P(O)(CCP(=O)(O)c1ccccc1)c1ccccc1 the results were Smad3 FoxH1 inh 1.
For CCCOc1cccc(NC(=O)c2cc(C)oc2C)c1 the results were Smad3 FoxH1 inh 15, ERa coact pot 118, FAK blocker 1, ERb SRC1 inh -2 and ERa coact inh -11.
Cc1cc(C)n(-c2ncnc3sc4c(c23)CCCC4)n1 was read as Smad3 FoxH1 inh 13, ERa coact pot 103, FAK blocker -2, ERb SRC1 inh 5 and ERa coact inh -3.
CC1=C(C(=O)N2CCOCC2)C(c2ccccc2F)C2=C(CCCC2=O)N1 (stereo not given) was read as Smad3 FoxH1 inh -8, ERa coact pot 103, FAK blocker -1, ERb SRC1 inh -2 and ERa coact inh -1.
`CCn1c(C(=O)N2CCCC(C(=O)NCCc3ccc(C)cc3)C2)cc2sccc21` (stereo not given) gave Smad3 FoxH1 inh 0, ERa coact pot 100, FAK blocker 2, ERb SRC1 inh -8 and ERa coact inh -60.
`O=C(c1cc(-c2ccco2)on1)N1CCc2ccccc2C1` gave Smad3 FoxH1 inh 1, ERa coact pot 91, FAK blocker 11, ERb SRC1 inh 51* and ERa coact inh 58*.
`O=C(O)c1ccccc1C(=O)NCc1ccccc1` gave Smad3 FoxH1 inh -1, ERa coact pot 101, FAK blocker 3, ERb SRC1 inh 2 and ERa coact inh 7.
N[C@@]1(C(=O)O)CCC[C@@H]1C(=O)O was read as Smad3 FoxH1 inh 7.
`O=c1[nH]c2cc3c(cc2cc1C(c1nnnn1C1CCCCC1)N1CCSCC1)OCCO3` (stereo not given) gave Smad3 FoxH1 inh 44, ERa coact pot 254*[fluorescence artefact?], FAK blocker 1, ERb SRC1 inh 35 and ERa coact inh 21.
`COc1ccccc1-n1cnnc1SCC(=O)Nc1cc(C(C)(C)C)nn1-c1ccccc1` gave Smad3 FoxH1 inh -4, ERa coact pot 121, FAK blocker 6, ERb SRC1 inh 6 and ERa coact inh 4.
Screening CCc1ccccc1NC(=S)N1CCC(C(=O)c2ccc(F)cc2)CC1 returned FAK blocker -7.
For CCOC(=O)Cc1csc(NC(=O)CCCCCN2C(=O)c3cccc4cccc(c34)C2=O)n1 the results were Smad3 FoxH1 inh -6, ERa coact pot 127, FAK blocker 0, ERb SRC1 inh 58*[fluorescence artefact?] and ERa coact inh 69*[fluorescence artefact?].
`C=CCn1cnc2c(c1=O)c1nc3ccccc3nc1n2/N=C/c1cccc(OC)c1OC` gave Smad3 FoxH1 inh 5, ERa coact pot 66, ERb SRC1 inh -1 and ERa coact inh 85*[fluorescence artefact?].
Screening CCOC(=O)c1c(NC(=O)CSc2nnc(-c3cccnc3)o2)sc(C(C)=O)c1C returned Smad3 FoxH1 inh -9, ERa coact pot 204*[fluorescence artefact?], FAK blocker -1, ERb SRC1 inh 16 and ERa coact inh 20.
Cc1ccc(NC(=O)CCC(=O)O)cc1F was read as Smad3 FoxH1 inh -3, ERa coact pot 102, FAK blocker 3, ERb SRC1 inh 4 and ERa coact inh -2.
Oc1cc(O)c2c(c1)O[C@H](c1ccc(O)c(O)c1)[C@@H](O)[C@@H]2c1c(O)cc(O)c2c1O[C@@H](c1ccc(O)c(O)c1)[C@H](O)C2 was read as Smad3 FoxH1 inh 14.
`Cc1nc2ccc(Cl)cc2nc(C)/c1=N\O` gave Smad3 FoxH1 inh 2, ERa coact pot 108, FAK blocker 0, ERb SRC1 inh -5 and ERa coact inh -5.
O=C(Oc1ccc2c(c1)OCC2=O)c1ccccc1 was read as Smad3 FoxH1 inh -8, ERa coact pot 86, FAK blocker 4, ERb SRC1 inh 55* and ERa coact inh 44.
For N#Cc1ccc(NC(=O)c2sc3cc(C(F)(F)F)cnc3c2-c2cccs2)cc1 the results were Smad3 FoxH1 inh 5, ERa coact pot 330*[fluorescence artefact?], FAK blocker -1, ERb SRC1 inh 17 and ERa coact inh 18.
`Cc1nn(-c2ccccc2)c(C)c1NC(=O)Cc1cccs1` gave Smad3 FoxH1 inh 5, ERa coact pot 62, ERb SRC1 inh 53* and ERa coact inh 59*[fluorescence artefact?].
Screening Cc1ccc(C(=O)ONc2ccc(N=NC(=O)c3ccccc3O)cc2)cc1 returned Smad3 FoxH1 inh 14, ERa coact pot 131, FAK blocker 5, ERb SRC1 inh 52* and ERa coact inh 72*.
Screening CC(NC(=O)c1ccccc1)(C(=O)O)C(=O)O returned Smad3 FoxH1 inh -10.
For CN1CCc2c(sc(/N=C/c3cccs3)c2C(N)=O)C1 the results were Smad3 FoxH1 inh -3, ERa coact pot 70, FAK blocker 4, ERb SRC1 inh 74*[fluorescence artefact?] and ERa coact inh 24.
For COc1ccc(N2CCN(Cc3cc(=O)oc4cc(-c5ccccc5)c(O)cc34)CC2)cc1 the results were Smad3 FoxH1 inh 3, ERa coact pot 70, FAK blocker 0, ERb SRC1 inh 43 and ERa coact inh 64*[fluorescence artefact?].

Source: PubChem
